Results reported in the supplement of paper PMC6555819.

Assays:
Experiment in all cases: PBM binding z-score (relative to random genomic background probes); higher = stronger binding; sequences stand for … in GC…GCGATTGACAGCGTAGAATGAAGG
[1] = system: RARb homodimer (NR concentration 270 nM)
Procedure, shortened: (§1)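 Ligand-free nuclear receptor dimers were bound for 1 h to custom Agilent 4×180K protein-binding microarrays. Detection used antibodies against each partner (one per run). Binding z-scores rest on regression-normalized fluorescence, with random background probes as the reference.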

[2] = system: RARg:RXRa (NR concentration 270 nM, RXRa partner concentration 90 nM)
Procedure, shortened: as §1

[3] = system: RARg homodimer (NR concentration 270 nM)
Procedure, shortened: as §1

[4] = system: RXRa DBDmut IVT, anti-RXR (DBD mutation: RXRa K156A/R161A, NR concentration 90 nM)
Procedure, shortened: as §1

[5] = system: RXRa homodimer (NR concentration 180 nM)
Procedure, shortened: as §1

[6] = system: THRa:RXRa (NR concentration 90 nM, RXRa partner concentration 90 nM)
Procedure, shortened: as §1

[7] = system: THRa homodimer (NR concentration 90 nM)
Procedure, shortened: as §1

[8] = system: VDR homodimer (NR concentration 270 nM)
Procedure, shortened: as §1

Sequence	PBM binding z-score [1]	PBM binding z-score [2]	PBM binding z-score [3]	PBM binding z-score [4]	PBM binding z-score [5]	PBM binding z-score [6]	PBM binding z-score [7]	PBM binding z-score [8]
GTACCAAGGTGAATACGTCGTTGATGAGTAGGCG	0.139	0.764	0.692	-0.417	0.56	1.19	0.199	-0.342
CCTGTTAGTTGACCATAAGGGCAACCGAAGCTCG	2.14	1.2	0.916	0.329	0.511	1.88	1.5	0.539
CCTAGCAGGGCAATCTGGGTCACTCAAGGCTTGA	2.36	1.56	1.89	0.252	0.981	4.24	-0.0319	-0.354
